Results filed as inconclusive are left out. The source made the active and inactive calls. Unless noted, the call rests on the fitted dose curve; in most records, active means well fitted curve in the direction sought with a large enough effect in the repeat runs; inconclusive means weak or mixed curves; inactive means no such curve, though single readings can be large; an effect the other way counts as inactive or inconclusive.
Columns and labels:
[1] = qHTS assay for small molecule agonists of the p53 signaling pathway (AID 651631; calls by dose curve; further: nearly all actives have a fitted effect of over 15% in size)
Procedure, shortened: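 Agonist mode screen using a stably integrated beta-lactamase gene under p53 response elements in HCT-116 cells. Compound exposure lasts 16 h at 37 °C; fluorescence intensity is measured following 2 h FRET substrate loading.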

[2] = qHTS assay for small molecules that induce genotoxicity in human embryonic kidney cells expressing luciferase-tagged ATAD5 (AID 651632); further: nearly all actives have a fitted effect of over 15% in size
Procedure, shortened: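 HEK293T cells carrying luciferase-tagged ATAD5 were given compound or DMSO vehicle and incubated 16 hr at 37C, 5% CO2. Luciferase activity was read after 30 min at room temperature with Amplite; a rise signals genotoxic stress.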

[3] = qHTS assay for small molecule agonists of the p53 signaling pathway - cell viability (AID 651633; calls by dose curve;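 further: p53RE-bla HCT reporter cells with a stable beta-lactamase p53 reporter; series mostly up to about 83 µM; nearly all actives have a fitted effect of over 30% in size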)
Procedure, shortened: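 p53RE-bla cells, seeded at 4,000 per well and rested 5 h at 37 C/5% CO2, received compounds in DMSO for 16 h at 37 C. CellTiter-Glo was then added, and luminescence was read after 30 min at room temperature to gauge cytotoxicity.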

[4] = qHTS assay for small molecules that induce genotoxicity in human embryonic kidney cells expressing luciferase-tagged ATAD5 - cell viability (AID 651634; calls by dose curve; further: nearly all actives have a fitted effect of over 25% in size)
Procedure, shortened: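 HEK293T cells carrying luciferase-tagged ATAD5, 2,000 cells/well, exposed to compound for 15.5 hr at 37C. Viability read as live-cell protease activity by CellTiter-Fluor fluorescence after 30 min at 37C.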

[5] = qHTS assay for small molecule disruptors of the mitochondrial membrane potential - cell viability (AID 720634; calls by dose curve;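 further: human HepG2 liver cancer cells; series mostly up to about 83 µM; nearly all actives have a fitted effect of over 20% in size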)
Procedure, shortened: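 HepG2 cells, 2,000 per well, attached overnight, then treated 1 hr at 37 C, 5% CO2. Viability read as ATP by CellTiter-Glo luminescence after 30 min at room temperature. Read in the same wells as the m-MPI membrane-potential dye assay.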

[6] = qHTS assay for small molecule disruptors of the mitochondrial membrane potential (AID 720635)
Procedure, shortened: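 HepG2 cells (2,000/well) attached overnight at 37C, then took compound for 1 hr at 37C, 5% CO2. Mito-MPS dye was added for 30 min; fluorescence was read at 490/535 nm (monomers) and 540/590 nm (aggregates).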

[7] = qHTS assay to test for compound auto fluorescence at 590 nm (red) in HepG2 cells (AID 720674)
Procedure, shortened: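 Compound auto-fluorescence is scored relative to Rose Bengal sodium, measured at 540/590 nm in live HepG2 cultures after 1 hr compound contact (37 C, 5% CO2).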

[8] = qHTS assay to test for compound auto fluorescence at 535 nm (green) in HepG2 cells (AID 720675)
[9] = qHTS assay to test for compound auto fluorescence at 460 nm (blue) in HEK293 cells (AID 720678)
Procedure, shortened: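 Triamterene serves as the blue fluorophore standard. Compound signal at 405/460 nm is read in HEK293 wells (2,000 cells, 10% dialyzed FBS) after overnight treatment at 37C.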

[10] = qHTS assay to test for compound auto fluorescence at 590 nm (red) in HEK293 cells (AID 720679)
Procedure, shortened: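 We plated HEK293 cells in 10% dialyzed FBS medium, let them adhere for 4-5 hr, then added 23 nL compound. Overnight at 37C and 5% CO2 preceded fluorescence measurement at 540/590nm.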

[11] = qHTS assay to test for compound auto fluorescence at 535 nm (green) in HEK293 cells (AID 720680)
[12] = qHTS assay to test for compound auto fluorescence at 460 nm (blue) in HEK293 cell free culture (AID 720681)
Procedure, shortened: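 Test compounds were pinned into cell-free culture medium (DMEM with 10% FBS) and fluorescence was read directly at Ex/Em 405/460 nm. Signals were expressed as fluorescence equivalents of triamterene, with DMSO vehicle as control.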

[13] = qHTS assay to test for compound auto fluorescence at 535 nm (green) in HEK293 cell free culture (AID 720682)
Procedure, shortened: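 No cells present: wells hold DMEM supplemented with 10% FBS, into which compound or vehicle is pinned. Green emission is then recorded (485 nm excitation, 535 nm emission) and scaled to fluorescein.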

[14] = qHTS assay to test for compound auto fluorescence at 590 nm (red) in HEK293 cell free culture (AID 720683)
Procedure, shortened: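 Tox21 10K library compounds were pinned into cell-free DMEM with 10% FBS and fluorescence was read at excitation 540 nm. Activity is expressed as Rose Bengal sodium equivalency.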

[15] = qHTS assay to test for compound auto fluorescence at 590 nm (red) in HepG2 cell free culture (AID 720684)
Procedure, shortened: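 Red fluorescence (540 nm excitation, 590 nm emission) was measured after compound transfer into cell-free MEM supplemented with 10% FBS. Values are equivalencies against Rose Bengal sodium.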

[16] = qHTS assay to test for compound auto fluorescence at 460 nm (blue) in HepG2 cell free culture (AID 720685)
Procedure, shortened: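 Compound (23 nL) or DMSO pinned into cell-free MEM with 10% FBS; blue fluorescence read at 405/460 nm excitation/emission, expressed as auto-fluorescence equivalency to triamterene.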

[17] = qHTS assay to test for compound auto fluorescence at 460 nm (blue) in HepG2 cells (AID 720687)
Procedure, shortened: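 Cells (2,000/well in MEM with 10% FBS) attached overnight at 37 C, then were exposed to compound or DMSO for 1 hr at 37 C, 5% CO2. Fluorescence read at Ex/Em 405/460 nm, expressed as triamterene-equivalent signal.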

[18] = target: Glucocorticoid receptor (Homo sapiens) (UniProt P04150); experiment: qHTS assay to identify small molecule agonists of the glucocorticoid receptor (GR) signaling pathway (AID 720691; active means well fitted activation curve with a large enough effect in the signal ratio in the repeat runs, not every such curve was filed as active; the % refers to the signal ratio)
Glucocorticoid receptor (Homo sapiens), sequence (P04150 whole entry, looked up): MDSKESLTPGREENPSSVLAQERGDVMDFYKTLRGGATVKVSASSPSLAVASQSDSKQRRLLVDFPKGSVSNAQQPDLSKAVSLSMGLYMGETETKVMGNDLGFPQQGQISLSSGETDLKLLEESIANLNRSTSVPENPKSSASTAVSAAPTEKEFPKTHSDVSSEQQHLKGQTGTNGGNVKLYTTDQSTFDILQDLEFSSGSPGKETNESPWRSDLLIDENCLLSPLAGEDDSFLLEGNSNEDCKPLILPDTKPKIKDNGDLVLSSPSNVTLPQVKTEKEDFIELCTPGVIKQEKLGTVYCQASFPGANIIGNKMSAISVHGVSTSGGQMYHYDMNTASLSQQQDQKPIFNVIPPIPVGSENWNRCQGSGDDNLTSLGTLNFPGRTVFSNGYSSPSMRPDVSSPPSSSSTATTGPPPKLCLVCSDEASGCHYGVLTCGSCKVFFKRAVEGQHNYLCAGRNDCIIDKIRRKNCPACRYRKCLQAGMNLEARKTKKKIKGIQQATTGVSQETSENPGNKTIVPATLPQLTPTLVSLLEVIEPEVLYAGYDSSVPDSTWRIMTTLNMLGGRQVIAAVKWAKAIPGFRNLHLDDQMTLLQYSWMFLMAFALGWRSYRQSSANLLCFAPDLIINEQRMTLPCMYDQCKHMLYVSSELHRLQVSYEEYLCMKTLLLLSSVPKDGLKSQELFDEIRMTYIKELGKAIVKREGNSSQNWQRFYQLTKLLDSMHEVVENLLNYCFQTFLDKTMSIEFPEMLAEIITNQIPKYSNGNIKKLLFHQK
Procedure, shortened: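 GR-bla HeLa cells carrying a GRE-driven beta-lactamase reporter, exposed to compounds for 18 h at 37 C. Reporter activation read as fluorescence after 2 h with LiveBLAzer B/G FRET substrate at room temperature.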

[19] = target: Glucocorticoid receptor (Homo sapiens) (UniProt P04150); experiment: qHTS assay to identify small molecule antagonists of the glucocorticoid receptor (GR) signaling pathway (AID 720692; active means well fitted inhibition curve with a large enough effect in the signal ratio in the repeat runs, not every such curve was filed as active; the % refers to the signal ratio)
Procedure, shortened: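 GR-bla HeLa cells carrying a GRE-driven beta-lactamase reporter received compound after 4 h plating, then dexamethasone (5 nM final). After 18 h at 37C, the FRET substrate was loaded for 2 h at room temperature and fluorescence read.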

[20] = qHTS assay to test for compound auto fluorescence at 535 nm (green) in HepG2 cell free culture (AID 720686)

Measured: Potency

CC(O)CN(CCN(CC(C)O)CC(C)O)CC(C)O (stereo not drawn)
inactive: [1] | [2] | [3] | [4] | [5] | [6] | [7] | [8] | [9] | [10] | [11] | [12] | [13] | [14] | [15] | [16] | [17] | [18] | [19]

Cc1ccc(O)cc1
inactive: [1] | [3] | [4] | [5] | [6] | [7] | [8] | [9] | [10] | [11] | [12] | [13] | [14] | [15] | [16] | [17] | [18] | [19]

O=C(O)c1cccc([N+](=O)[O-])c1
inactive: [1] | [3] | [4] | [5] | [6] | [7] | [8] | [9] | [10] | [11] | [12] | [13] | [14] | [15] | [16] | [17] | [18] | [19]

CC(C)(Oc1ccc(C2CC2(Cl)Cl)cc1)C(=O)O (stereo not drawn)
inactive: [1] | [3] | [4] | [5] | [6] | [7] | [8] | [9] | [10] | [11] | [12] | [13] | [14] | [15] | [16] | [20] | [17] | [18] | [19]

CCCC(O)C(CC)CO (stereo not drawn)
inactive: [1] | [3] | [4] | [5] | [6] | [7] | [8] | [9] | [10] | [11] | [12] | [13] | [14] | [15] | [16] | [17]

NC(=O)c1cnccn1
inactive: [1] | [2] | [3] | [4] | [5] | [6] | [7] | [8] | [9] | [10] | [11] | [12] | [13] | [14] | [15] | [16] | [18] | [19]

Cc1noc(NS(=O)(=O)c2ccc(N)cc2)c1C
inactive: [1] | [3] | [4] | [5] | [6] | [7] | [8] | [9] | [10] | [11] | [12] | [13] | [14] | [15] | [16] | [20] | [17]

Cc1cc(=O)n(-c2ccccc2)n1C
inactive: [1] | [2] | [3] | [4] | [5] | [6] | [7] | [8] | [9] | [10] | [11] | [12] | [13] | [14] | [15] | [16] | [20] | [17]
